Assay outcomes: PubChem, several laboratories
Shown are actives, neighbours in structure and some others; about 4.6% of the full set was active somewhere.
Peg3 prom inh: reduces Peg3 promoter-driven luciferase expression in HeLa | HeLa PEG-Prom luciferase reporter, luminescence, overnight | inhibition, % at 20 µM | hit rate 1.7% among 360,000;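 active means inhibition of at least 50% at 20 µM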
KKLEB tox: CF airway cell cytotoxicity counter-screen; KKLEB CF airway cells viability, ATPlite luminescence, overnight; stronger effect = lower value; cells stimulated with P. aeruginosa culture filtrate; activity change (cytotoxicity), % at 5 µM; hit rate 0.36% among 360,000;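 active means corrected activity change at or below -50% at 5 µM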
CF NFkB inh: cystic fibrosis NF-kB activation inhibition; KKLEB NF-kB-GFP reporter, PAF-induced, GFP fluorescence overnight; inhibition, % at 5 µM; hit rate 0.86% among 360,000; AID 588850;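 active means at least 50% inhibition at 5 µM, scaled per plate between neutral and stimulator controls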;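 further: PAF is a Pseudomonas aeruginosa culture filtrate used as stimulus; plate controls were PAF-stimulated DMSO wells for no effect and unstimulated DMSO wells for full effect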
Mdm2 MdmX PPI: human Mdm2/MdmX binding inhibition; AID 485346; SaOS-2 split-luciferase Mdm2/MdmX complementation, luminescence; inhibition, % at 8 µM; O15151+Q00987; hit rate 3% among 330,000;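 active means inhibition of at least 50% at 8 µM in the primary screen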
ABHD5-PLIN5 inh: inhibitors of human ABHD5-perilipin-5 interaction; Q00G26+Q8WTS1; Split G. princeps luciferase complementation, luminescence, 4 h; inhibition, % at 4 µM; hit rate 0.78% among 360,000; AID 602281;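 active means inhibition above the mean inhibition across every tested compound plus 3 SD, cut at about 22% in these data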;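 further: 0% = DMSO only wells and the 100% control is not disclosed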
Target sequence (Q00G26 whole entry, looked up): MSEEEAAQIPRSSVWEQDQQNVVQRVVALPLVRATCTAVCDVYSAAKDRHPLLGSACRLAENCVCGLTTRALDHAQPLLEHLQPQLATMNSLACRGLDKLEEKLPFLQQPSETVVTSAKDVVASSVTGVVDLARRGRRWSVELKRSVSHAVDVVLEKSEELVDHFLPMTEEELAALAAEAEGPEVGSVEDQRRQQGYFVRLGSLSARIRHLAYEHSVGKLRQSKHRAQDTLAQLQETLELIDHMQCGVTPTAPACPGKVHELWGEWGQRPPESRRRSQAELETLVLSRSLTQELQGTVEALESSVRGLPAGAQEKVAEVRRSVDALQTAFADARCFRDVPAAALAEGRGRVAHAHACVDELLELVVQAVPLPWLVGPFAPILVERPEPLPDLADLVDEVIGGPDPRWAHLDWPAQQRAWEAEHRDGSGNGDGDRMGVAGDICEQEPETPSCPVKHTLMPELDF
Target sequence (Q8WTS1 whole entry, looked up): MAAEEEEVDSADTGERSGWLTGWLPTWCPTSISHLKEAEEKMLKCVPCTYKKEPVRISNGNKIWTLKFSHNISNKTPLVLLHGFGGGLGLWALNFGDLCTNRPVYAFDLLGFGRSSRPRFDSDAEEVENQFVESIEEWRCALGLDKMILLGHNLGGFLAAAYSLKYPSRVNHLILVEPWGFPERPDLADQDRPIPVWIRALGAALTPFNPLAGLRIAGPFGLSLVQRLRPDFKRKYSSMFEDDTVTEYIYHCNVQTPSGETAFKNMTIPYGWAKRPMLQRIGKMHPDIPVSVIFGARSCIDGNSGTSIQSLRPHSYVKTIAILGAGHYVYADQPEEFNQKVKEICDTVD
HIF-2a inh: HIF-2a inhibition | 786-0 RCC cells HIF-2a reporter, luciferase luminescence, overnight | inhibition, % at 18.8 µM | hit rate 0.72% among 360,000 | AID 624352;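 active means inhibition of the luminescence signal of 40% or more relative to plate controls, in a single-dose primary screen at 18.75 µM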
Mdm2-MdmX conf: human Mdm2/MdmX binding inhibition, confirmed | shares compounds with Mdm2 MdmX PPI | luminescent assay | inhibition, % at 8 µM | hit rate 55% among 10,000 | AID 489028; in the data active means inhibition above about 40%
FLuc counter: inhibits full-length luciferase, flagging false Mdm2/MdmX hits; shares compounds with Mdm2 MdmX PPI; SaOS-2 full-length luciferase counterscreen, luminescence; inhibition, % at 8 µM; hit rate 77% among 6,200;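 active means mean inhibition at 8 µM reaching about 37%, which flags the compound as non-specific, limit read from the data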;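 further: p53-null SaOS-2 cells with luciferase driven by a doxycycline-inducible promoter; compound on cells about two nights before reading with doxycycline added after day one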
* hit, by the source's call; x = not tested or not shown.

SMILES	Peg3 prom inh	KKLEB tox	CF NFkB inh	Mdm2 MdmX PPI	ABHD5-PLIN5 inh	HIF-2a inh	Mdm2-MdmX conf	others
O=C(N/N=C/c1cc(Cl)cc([N+](=O)[O-])c1O)c1cccc(S(=O)(=O)N2CCOCC2)c1	-9	13	8	29	13	2	x
COc1cccc(CN(C)C(=O)COc2ccc(C(=O)c3ccc(Cl)cc3)cc2)c1OC	27	6	-2	23	4	4	x
N#Cc1c(Cl)nsc1NC(=O)c1ccccc1	-20	-39	52*	76*	-1	-122	52*	FLuc counter=71*
COc1ccc(C=NNC(=S)NN=Cc2ccc(OC)c(OC)c2)cc1OC	-71	-5	-3	x	-14	-150	x
CCc1ccc2[nH]c(=O)c(CN(Cc3ccc4c(c3)OCO4)Cc3nnnn3C3CCCC3)cc2c1	-69	-3	-1	64*	-9	-20	12
Cc1nc2c(-c3ccccc3)cnn2c(N)c1-c1ccccc1	40	-65*	-15	83*	-5	32	77*	FLuc counter=148*
C=C[C@@H]1c2cccc(C)c2N(S(=O)(=O)c2ccc(C)cc2)[C@H](c2ccc(OC(C)=O)cc2)C1(C#N)C#N	39	-13	18	51*	10	29	-4
Cc1ccc(NC(=S)N(CCCN2CCCC2)Cc2cccn2Cc2ccc(Cl)cc2)cc1Cl	98*	-19	16	76*	11	-14	39	FLuc counter=58*
O=C(N/N=C(\Cc1ncc[nH]1)c1ccccc1)c1cccnc1	18	3	18	54*	-5	23	64*	FLuc counter=33
CCOc1cc(S(=O)(=O)NCc2ccc(OC)cc2)c(OCC)cc1-n1cnnn1	32	-2	6	51*	1	-14	45*	FLuc counter=86*
O=S(c1cc(Cl)cc(Cl)c1O)c1cc(Cl)cc(Cl)c1O	x	x	x	x	5	1	x
O=C(N=Nc1c(O)[nH]c2ccc([N+](=O)[O-])cc12)c1ccccc1Cl	-43	-3	-38	-9	-3	-82	x
COc1ccc(CCn2c(=N)c(C(=O)NCC3CCCO3)cc3c(=O)n4cccc(C)c4nc32)cc1 (configuration not stated)	36	-11	-48	53*	18	11	32
CCCC1O[C@@H]2CC3C4CCC5=CC(=O)C=C[C@]5(C)C4C(OC(C)=O)C[C@]3(C)[C@]2(C(=O)COC(C)=O)O1 (some centres not stated)	25	12	24	6	-7	18	x
COC(=O)c1ccc(NC(=O)CCN2C(=O)C3C4CCC(C4)C3C2=O)cc1 (configuration not stated)	6	-14	16	-6	-6	3	x
COc1cc(/C=C/C(=O)N2CCN(C(=O)/C=C/c3cc(OC)c(OC)c(OC)c3)CC2)cc(OC)c1OC	-15	-1	-13	64*	0	12	13
Cc1ccc2c(C)nc(Nc3nc(CSc4nc5ccccc5[nH]4)cc(=O)[nH]3)nc2c1	109*	-58*	99*	59*	4	-28	58*	FLuc counter=32
COC(=O)CSc1nc2ccc(NC(=O)CSc3nnnn3Cc3ccccc3)cc2s1	32	9	-4	94*	-5	35	32
c1ccc(-c2csc3ncnc(NCCN4CCOCC4)c23)cc1	21	-13	33	42	0	18	x
O=C(Nc1nc2ccc3ccccc3c2s1)c1ccc(N2CCCCC2)c([N+](=O)[O-])c1	-3	-1	16	18	2	-7	x
COc1cc2[nH]c(=O)n(CCC(=O)N3CCN(c4cc(Cl)ccc4C)CC3)c(=O)c2cc1OC	28	1	-5	75*	-4	18	13
COc1ccc(C(=O)N2CCc3ccc(NC(=O)c4ccccn4)cc3C2)cc1F	-117	-2	15	-5	-4	-177	x
CC12CCC(C)(c3nc4ccccc4nc31)C2(C)C	-10	4	-20	34	-3	7	x
CC1CCCCC1NC(=O)c1cc(Cl)nc2ccccc12 (configuration not stated)	14	3	4	x	-1	22	x
Cn1nc([N+](=O)[O-])c2c(-c3nc4ccccc4s3)c(N)n(C3CCCCC3)c2c1=O	21	-3	-8	51*	-5	9	6
SMILES	Peg3 prom inh	KKLEB tox	CF NFkB inh	Mdm2 MdmX PPI	ABHD5-PLIN5 inh	HIF-2a inh	Mdm2-MdmX conf	others
O=C(Nc1ccc(-n2ccc(C(F)(F)F)n2)cc1)Nc1cccc(Cl)c1	-113	-18	35	80*	-9	-245	30	FLuc counter=82*
CC1CN(C(=O)CCNC(=O)c2ccc(Br)cc2)CC(C)O1 (configuration not stated)	12	21	19	14	9	14	x
COc1ccc(-c2csc(NC(=O)c3ccccc3NS(=O)(=O)c3ccc(F)c(F)c3)n2)cc1	47	-51*	55*	90*	-12	35	91*	FLuc counter=22
O=C(C[C@@H]1CC[C@@H]2[C@H](COC[C@H](O)CN2CCC(F)(F)F)O1)NCc1ccc2c(c1)OCO2	x	x	x	x	-1	7	x
COc1ccc(OC)c(Nc2c3c(nc4ccccc24)CCC3)c1	8	-7	20	51*	-3	29	62*	FLuc counter=79*
OC(CCc1cccc(Cl)c1)c1cccs1 (configuration not stated)	-69	6	-12	-9	-4	-130	x
CCCCOc1ccc(Br)cc1/C(C)=N/NC1=NCCN1	41	-18	34	89*	13	26	64*	FLuc counter=39*
COc1ccc(NC(=O)C2(S(=O)(=O)c3ccc(C)cc3)CC2)cc1OC	9	3	5	24	1	-4	x
Cc1cc(C)c2nc(Cl)c(CN(Cc3ccco3)C(=O)Nc3ccccc3C)cc2c1	13	-4	19	63*	4	-16	53*	FLuc counter=98*
CC1(C(=O)O)CCN1C(=O)c1cccc(OC(F)(F)F)c1 (configuration not stated)	5	8	12	x	-3	8	x
COc1ccc(CCNC(=O)c2ccccc2NC(=O)CN2CCN(c3ccccc3O)CC2)cc1	52*	1	-7	54*	4	14	45*	FLuc counter=97*
NS(=O)(=O)c1ccc(N/N=C/c2cn(-c3ccccc3)nc2-c2ccccc2)c([N+](=O)[O-])c1	38	-3	1	84*	-2	12	14
CCc1ccc(NC(=O)CSc2nc(C)cs2)cc1	-113	-6	13	x	-2	-65	x
Cc1ccc(C(C)C)c(OCC(=O)NC2CCN(C)CC2)c1	17	-4	-5	21	10	13	x
O=C1c2ccccc2NC(c2ccc(-c3ccc(C(F)(F)F)cc3)o2)N1O (configuration not stated)	31	-10	-6	67*	6	-54	49*	FLuc counter=42*
O=S(=O)(NCCCCNS(=O)(=O)c1c(F)cccc1F)c1ccc2c(c1)OCCO2	-9	14	10	18	2	-3	x
COc1ccc(-n2cnnc2SCC(=O)NC2CC2)cc1	5	4	-22	x	4	18	x
O=C(CSc1nnc(-c2c[nH]c3ccccc23)n1C1CC1)NC1CCS(=O)(=O)C1 (configuration not stated)	7	35	-8	x	6	24	x
CCCC(=O)N(Cc1cc2cc(OC)ccc2[nH]c1=O)c1ccc(OC)cc1	23	3	-8	x	7	9	x
